Results: PubChem BioAssay
Active and inactive are the calls of the source. Unless noted, no rule for the calls is given here.

Experiments:
[1] = anti-His antibody binders, primary screen, artefact control for SMM control protein annotation, biochemical, small-molecule microarray, 635 nm fluorescence (AID 1128); conditions: anti-His Alexa647 antibody binding, higher = more signal;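 also: score merges feature fluorescence with signal-to-noise for each printed compound spot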
[2] = system: Human papillomavirus type 1a E7 protein (residues 1-88); experiment: HPV1a E7 small-molecule binders, primary screen, biochemical, small-molecule microarray, residues 1-88, 635 nm (AID 1129); conditions: small-molecule microarray binding, fluorescence 635 nm; higher = more signal
[3] = target: Focal adhesion kinase 1 (Homo sapiens) (UniProt Q05397); experiment: small-molecule microarray binders of FAK, primary screen, biochemical, 635/667 nm fluorescence, BSA, DTT (AID 1130); conditions: PTK2 binding, 635 nm fluorescence, higher = more signal;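 also: composite of spot emission at 667 nm and signal to noise over triplicate slides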
[4] = system: Fibrinogen (Alexa647-labelled); experiment: fibrinogen binders on compound microarrays, profiling panel, artefact control for SMM control-protein annotation, biochemical, small-molecule microarray, 635/667 nm fluorescence (AID 1131); conditions: fibrinogen-A647 binding fluorescence, higher = more signal;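 also: z-score merges 667 nm fluorescence with per-spot signal-to-noise over triplicate slides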
[5] = target: Follistatin (Homo sapiens) (UniProt P19883); experiment: follistatin binders on small-molecule microarrays, primary screen, biochemical, small-molecule microarray, 635/667 nm fluorescence (AID 1132); conditions: FST binding, 635 nm fluorescence, higher = more signal
[6] = target: Fibroblast growth factor 2 (Homo sapiens) (UniProt P09038); experiment: FGF2 binders on small-molecule microarrays, primary screen, biochemical, small-molecule microarray, 635/667 nm fluorescence (AID 1133); conditions: small-molecule microarray binding, FGF2, fluorescence 635/667; higher = more signal
[7] = mitochondrial membrane potential change in A549 cells, profiling panel, cell-based, JC-1 fluorescence, basal, 24 h, 100 nL (AID 1138); conditions: higher = more signal;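 also: A549 lung adenocarcinoma cells under basal conditions with no added stimulus; test concentration not given here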
[8] = system: Lefty1; experiment: Lefty1 binders on small-molecule microarrays, primary screen, biochemical, small-molecule microarray, 635/667 nm fluorescence (AID 1139); conditions: small-molecule microarray binding, fluorescence 635/667; higher = more signal
[9] = system: wheat germ agglutinin (Triticum aestivum), Alexa647-labelled; experiment: wheat germ agglutinin binders on compound microarrays, profiling panel, artefact control for SMM control-protein annotation, biochemical, small-molecule microarray, 635/667 nm fluorescence (AID 1140); conditions: WGA-A647 binding, 635 nm fluorescence, higher = more signal;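 also: score merges 667 nm feature emission with signal to noise over triplicate slides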
[10] = target: Luciferin 4-monooxygenase (Photinus pyralis) (UniProt P08659); experiment: firefly luciferase enzyme inhibitors, primary screen, biochemical, luminescence, purified enzyme, 2006 set (AID 1141); conditions: SteadyGlo luminescence, 30 min, higher = more signal, called active from +8 up or from −8 down;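 also: cell-free assay with purified firefly luciferase at 100 ng per well in PBS; test concentration not given here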
[11] = system: Wnt5a (protein binding on small-molecule microarray); experiment: Wnt5a binders on small-molecule microarray, primary screen, biophysical, 635/667 nm fluorescence (AID 1142); conditions: 635 nm fluorescence, higher = more signal;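 also: fluorescence read at 667 nm with signal to noise per printed feature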
[12] = cell viability in Huh7 cells, primary screen, cytotoxicity control for HCV replication inhibitor project, CellTiter-Glo luminescence, basal, 48 h (AID 1143); conditions: Huh7 HCV replicon, higher = more signal, called active from +8 up or from −8 down;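 also: Huh7 hepatoma cells carrying a hepatitis C replication reporter with no stimulus; test concentration not given here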
[13] = P. aeruginosa biofilm formation inhibitors, primary screen, PAO1 strain, BacTiter-Glo luminescence, LB-PBS (AID 1144); conditions: 12 h, higher = more signal
[14] = CREB reporter modulators without forskolin, primary screen, cell-based, PC12, CRE-LacZ reporter, unstimulated (AID 1145); conditions: no forskolin, luminescence, 4.5 h, higher = more signal, called active from +8 up or from −8 down
[15] = CREB reporter modulators under forskolin, primary screen, cell-based, PC12, CRE-LacZ reporter, forskolin-stimulated (AID 1146); conditions: luminescence, 4.5 h, higher = more signal, called active from +8 up or from −8 down;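 also: PC12 cells with 6xCRE LacZ reporter stimulated by forskolin 10 µM; beta-galactosidase reporter signal reflecting CREB driven transcription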
[16] = target: Streptavidin (Streptomyces avidinii) (UniProt P22629); experiment: streptavidin binders on small-molecule microarray, primary screen, artefact control for SMM compound annotation, biophysical, 635/667 nm fluorescence (AID 1147); conditions: streptavidin binding, higher = more signal;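 also: signal reflects streptavidin binding to arrayed compounds as a control protein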
[17] = small-molecule binders of probe aInhba, primary screen, biochemical, small-molecule microarray, 635/667 nm fluorescence (AID 1148); conditions: higher = more signal;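 also: score merges 667nm spot fluorescence with signal-to-noise for antibody binding to printed compounds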
[18] = target: Torsin-1A (Homo sapiens) (UniProt O14656); experiment: torsin A binders from cell lysate, primary screen, small-molecule microarray, wild-type, 635/667 nm (AID 1149); conditions: COS7 hTOR1A-WT lysate, 635 nm fluorescence, higher = more signal
[19] = target: Torsin-1A (Homo sapiens) (UniProt O14656); experiment: small-molecule binders of mutant TOR1A in lysate, primary screen, cell lysate, small-molecule microarray, COS7 lysate, 635/667 nm fluorescence (AID 1150); conditions: COS7 hTOR1A mutant lysate, 635 nm fluorescence, higher = more signal;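 also: score pools 667 nm emission and signal to noise measuring lysate protein binding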
[20] = system: Sonic hedgehog protein (Shh); experiment: small-molecule binders of Shh protein, primary screen, biochemical, small-molecule microarray, 635/667 nm fluorescence (AID 1151); conditions: small-molecule microarray binding, 635 nm fluorescence; higher = more signal;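 also: Shh protein binding to compounds spotted on small-molecule microarray slides; score combines spot fluorescence intensity with signal-to-noise across triplicate slides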

Chain of Luciferin 4-monooxygenase (Photinus pyralis) (P08659 whole entry, looked up): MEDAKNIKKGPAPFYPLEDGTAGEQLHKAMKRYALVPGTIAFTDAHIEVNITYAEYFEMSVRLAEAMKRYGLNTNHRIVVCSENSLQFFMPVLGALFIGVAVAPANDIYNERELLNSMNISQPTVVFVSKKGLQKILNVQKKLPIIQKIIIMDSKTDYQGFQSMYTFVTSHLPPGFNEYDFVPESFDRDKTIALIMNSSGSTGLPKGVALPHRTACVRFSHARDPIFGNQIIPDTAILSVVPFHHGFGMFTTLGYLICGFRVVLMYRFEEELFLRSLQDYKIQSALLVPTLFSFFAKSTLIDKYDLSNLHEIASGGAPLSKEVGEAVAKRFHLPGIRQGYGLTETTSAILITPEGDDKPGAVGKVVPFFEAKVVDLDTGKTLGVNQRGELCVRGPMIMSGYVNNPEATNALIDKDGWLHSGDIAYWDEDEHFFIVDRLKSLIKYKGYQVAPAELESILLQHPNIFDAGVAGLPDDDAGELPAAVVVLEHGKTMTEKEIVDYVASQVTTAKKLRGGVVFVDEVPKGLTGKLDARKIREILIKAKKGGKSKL
Chain of Streptavidin (Streptomyces avidinii) (P22629 whole entry, looked up): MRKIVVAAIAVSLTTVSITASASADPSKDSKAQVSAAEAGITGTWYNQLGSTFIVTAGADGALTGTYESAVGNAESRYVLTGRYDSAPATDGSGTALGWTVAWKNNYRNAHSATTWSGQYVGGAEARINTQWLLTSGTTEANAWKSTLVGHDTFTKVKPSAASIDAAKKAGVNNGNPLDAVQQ
Chain of Torsin-1A (Homo sapiens) (O14656 whole entry, looked up): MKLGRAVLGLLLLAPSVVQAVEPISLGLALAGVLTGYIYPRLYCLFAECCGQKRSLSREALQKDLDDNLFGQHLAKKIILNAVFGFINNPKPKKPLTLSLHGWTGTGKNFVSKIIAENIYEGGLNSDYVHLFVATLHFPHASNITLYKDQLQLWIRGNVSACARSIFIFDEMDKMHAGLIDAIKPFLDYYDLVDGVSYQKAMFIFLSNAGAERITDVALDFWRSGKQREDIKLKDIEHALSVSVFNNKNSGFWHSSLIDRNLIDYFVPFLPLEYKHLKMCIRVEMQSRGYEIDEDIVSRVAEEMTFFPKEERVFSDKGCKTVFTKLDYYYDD
Chain of Follistatin (Homo sapiens) (P19883 whole entry, looked up): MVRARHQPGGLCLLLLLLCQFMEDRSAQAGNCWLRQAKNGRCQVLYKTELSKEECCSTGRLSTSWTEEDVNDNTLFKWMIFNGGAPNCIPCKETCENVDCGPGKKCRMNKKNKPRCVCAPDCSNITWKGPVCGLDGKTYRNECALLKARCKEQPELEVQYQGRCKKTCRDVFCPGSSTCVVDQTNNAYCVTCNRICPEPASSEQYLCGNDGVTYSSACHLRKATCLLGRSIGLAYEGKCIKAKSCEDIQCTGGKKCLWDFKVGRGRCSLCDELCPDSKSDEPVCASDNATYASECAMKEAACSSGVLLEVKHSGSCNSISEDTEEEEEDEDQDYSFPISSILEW
Chain of Focal adhesion kinase 1 (Homo sapiens) (Q05397 whole entry, looked up): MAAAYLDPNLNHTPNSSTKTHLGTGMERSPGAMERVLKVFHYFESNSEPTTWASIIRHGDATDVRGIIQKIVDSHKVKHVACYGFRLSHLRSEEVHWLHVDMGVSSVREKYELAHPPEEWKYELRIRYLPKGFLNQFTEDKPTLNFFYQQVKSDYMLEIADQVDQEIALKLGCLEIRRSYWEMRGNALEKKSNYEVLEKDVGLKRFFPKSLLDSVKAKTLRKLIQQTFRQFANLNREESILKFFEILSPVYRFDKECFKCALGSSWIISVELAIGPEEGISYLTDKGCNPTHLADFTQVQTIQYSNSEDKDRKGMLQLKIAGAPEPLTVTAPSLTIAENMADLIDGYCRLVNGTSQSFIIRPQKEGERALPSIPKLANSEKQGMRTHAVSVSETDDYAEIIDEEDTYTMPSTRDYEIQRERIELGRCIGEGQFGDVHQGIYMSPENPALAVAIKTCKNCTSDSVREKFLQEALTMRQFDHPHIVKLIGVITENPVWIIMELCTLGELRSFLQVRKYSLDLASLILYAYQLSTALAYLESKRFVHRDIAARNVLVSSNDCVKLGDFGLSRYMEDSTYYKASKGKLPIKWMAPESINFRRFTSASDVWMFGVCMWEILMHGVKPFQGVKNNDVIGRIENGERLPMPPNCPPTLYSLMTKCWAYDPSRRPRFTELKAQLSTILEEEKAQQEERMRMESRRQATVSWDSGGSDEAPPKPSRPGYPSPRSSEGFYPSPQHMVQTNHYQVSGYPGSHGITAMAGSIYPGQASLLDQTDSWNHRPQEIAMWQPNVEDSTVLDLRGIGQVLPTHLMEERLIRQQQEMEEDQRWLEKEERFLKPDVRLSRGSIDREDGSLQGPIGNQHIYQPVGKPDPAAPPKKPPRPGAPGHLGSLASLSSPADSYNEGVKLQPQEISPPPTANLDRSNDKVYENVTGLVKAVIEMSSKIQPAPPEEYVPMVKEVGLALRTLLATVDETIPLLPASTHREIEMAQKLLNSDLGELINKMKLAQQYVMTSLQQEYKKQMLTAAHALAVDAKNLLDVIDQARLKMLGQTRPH
Chain of Fibroblast growth factor 2 (Homo sapiens) (P09038 whole entry, looked up): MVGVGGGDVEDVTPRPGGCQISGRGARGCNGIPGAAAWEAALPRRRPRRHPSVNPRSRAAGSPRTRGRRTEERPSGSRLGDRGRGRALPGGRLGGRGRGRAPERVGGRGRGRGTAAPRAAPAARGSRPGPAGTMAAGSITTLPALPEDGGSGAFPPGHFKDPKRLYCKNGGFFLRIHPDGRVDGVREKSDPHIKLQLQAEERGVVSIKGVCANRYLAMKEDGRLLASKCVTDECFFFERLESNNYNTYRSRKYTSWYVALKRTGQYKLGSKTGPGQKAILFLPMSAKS

SMILES: CCOC(=O)C1=CC[C@@H](c2ccccc2C(F)(F)F)N(S(=O)(=O)c2ccc(C)cc2)[C@H]1c1ccc(C#N)cc1
- composite z-score [1]: 0.915
- composite z-score [2]: 1.15
- composite z-score [3]: -0.0446
- composite z-score [4]: 0.647
- composite z-score [5]: 0.507
- composite z-score [6]: 0.437
- z-score [7]: -1.92
- composite z-score [8]: -0.0373
- composite z-score [9]: 1.08
- z-score [10]: 1.47 (inactive)
- composite z-score [11]: 0.125
- z-score [12]: -1.96 (inactive)
- z-score [13]: -0.29 (inactive)
- z-score [14]: -0.676 (inactive)
- z-score [15]: 0.465 (inactive)
- composite z-score [16]: 1.11
- composite z-score [17]: 0.367
- composite z-score [18]: 0.502
- composite z-score [19]: 0.512
- composite z-score [20]: 0.494

SMILES: COc1ccc(CN(C2=CC[C@@]3(C(N)=O)C(=O)C(Cl)=C(Cl)C(=O)[C@@]3(C#N)C2)S(=O)(=O)c2ccc(Br)cc2)cc1
- composite z-score [1]: 1.89
- composite z-score [2]: 0.289
- composite z-score [3]: 0.0558
- composite z-score [4]: 0.115
- composite z-score [5]: -0.539
- composite z-score [6]: -0.537
- z-score [7]: -1.87
- composite z-score [8]: -0.53
- composite z-score [9]: 0.324
- z-score [10]: -5.26 (inactive)
- composite z-score [11]: -0.0312
- z-score [12]: -3.6 (inactive)
- z-score [13]: -0.897 (inactive)
- z-score [14]: 33.6 (active)
- z-score [15]: 119 (active)
- composite z-score [16]: 0.62
- composite z-score [17]: -0.0006
- composite z-score [18]: 0.385
- composite z-score [19]: 0.448
- composite z-score [20]: -0.245

SMILES: N#Cc1ccc(C(O)C2C=CC3C(=O)N(c4ccccc4)C(=O)C3N2Nc2ccccc2)cc1 (stereo not given)
- composite z-score [1]: 0.269
- composite z-score [2]: 0.455
- composite z-score [3]: 0.575
- composite z-score [4]: 0.528
- composite z-score [5]: 0.351
- composite z-score [6]: -0.265
- z-score [7]: -0.171
- composite z-score [8]: -0.454
- composite z-score [9]: 0.502
- z-score [10]: -1.26 (inactive)
- composite z-score [11]: 0.429
- z-score [12]: -3.06 (inactive)
- z-score [13]: -0.955 (inactive)
- z-score [14]: -0.133 (inactive)
- z-score [15]: 0.0648 (inactive)
- composite z-score [16]: 0.592
- composite z-score [17]: 0.144
- composite z-score [18]: -0.0489
- composite z-score [19]: 0.227
- composite z-score [20]: -0.669

SMILES: CCC[C@@H]1C[C@@]1(CCC)[C@@H](NC(=O)OCc1ccccc1)c1ccc(-c2ccccc2)cc1
- composite z-score [1]: -0.526
- composite z-score [2]: -0.691
- composite z-score [3]: -0.278
- composite z-score [4]: -1.37
- composite z-score [5]: 0.136
- composite z-score [6]: -0.824
- z-score [7]: 0.289
- composite z-score [8]: -0.543
- composite z-score [9]: -0.693
- z-score [10]: -0.765 (inactive)
- composite z-score [11]: -0.189
- z-score [12]: -1.28 (inactive)
- z-score [13]: -0.0658 (inactive)
- z-score [14]: -0.375 (inactive)
- z-score [15]: 0.785 (inactive)
- composite z-score [16]: -0.504
- composite z-score [17]: -0.12
- composite z-score [18]: -0.301
- composite z-score [19]: -0.928
- composite z-score [20]: -0.895

SMILES: CC(C)Cc1ccc(CN2CC[C@@H](NC(=O)Nc3ccccc3)C2)cc1
- composite z-score [1]: -0.0844
- composite z-score [2]: -1.63
- composite z-score [3]: 0.0749
- composite z-score [4]: 0.494
- composite z-score [5]: -0.182
- composite z-score [6]: -0.0224
- z-score [7]: -0.749
- composite z-score [8]: 0.08
- composite z-score [9]: 0.244
- z-score [10]: 0.398 (inactive)
- composite z-score [11]: 0.0405
- z-score [12]: -8.72 (active)
- z-score [13]: -0.00187 (inactive)
- z-score [14]: 0.757 (inactive)
- z-score [15]: -0.269 (inactive)
- composite z-score [16]: -0.0067
- composite z-score [17]: -0.148
- composite z-score [18]: 0.257
- composite z-score [19]: 0.274
- composite z-score [20]: 0.826

SMILES: CCOC(=O)C[C@H]1[C@H](OC(=O)c2cc3ccccc3oc2=O)[C@@H](NC(=O)Cc2ccc(OC)cc2)c2cc(OCCCO)ccc2N1C(=O)c1ccc2ccccc2n1
- composite z-score [1]: 1.37
- composite z-score [2]: 0.649
- composite z-score [3]: 0.199
- composite z-score [4]: 0.122
- composite z-score [5]: 0.93
- composite z-score [6]: 0.956
- z-score [7]: -0.013
- composite z-score [8]: 0.838
- composite z-score [9]: 0.0863
- z-score [10]: 0.0113 (inactive)
- composite z-score [11]: 0.34
- z-score [12]: 0.0642 (inactive)
- z-score [13]: 0.177 (inactive)
- z-score [14]: 11.5 (active)
- z-score [15]: -0.906 (inactive)
- composite z-score [16]: 0.14
- composite z-score [17]: 0.0275
- composite z-score [18]: 0.0518
- composite z-score [19]: 0.161
- composite z-score [20]: 0.479

SMILES: COCC1=C2[C@@H](CCc3ccccc3)OB(O)C[C@@H]2[C@@H]2C(=O)C=CC(=O)[C@@H]2C1
- composite z-score [1]: 1.39
- composite z-score [2]: 0.736
- composite z-score [3]: 0.238
- composite z-score [4]: 0.0217
- composite z-score [5]: 0.648
- composite z-score [6]: 0.519
- z-score [7]: -1.23
- composite z-score [8]: 0.654
- composite z-score [9]: 0.982
- z-score [10]: -3.14 (inactive)
- composite z-score [11]: 0.0021
- z-score [12]: -1.9 (inactive)
- z-score [13]: 0.353 (inactive)
- z-score [14]: 19.2 (active)
- z-score [15]: 22.8 (active)
- composite z-score [16]: 0.55
- composite z-score [17]: 0.0212
- composite z-score [18]: 0.246
- composite z-score [19]: 0.292
- composite z-score [20]: 0.963

SMILES: COCCOC(=O)N1C(=O)[C@@]2(c3cc(C#CC4=CCCCC4)ccc31)[C@H](c1ccc(O)cc1)N1[C@H](c3ccccc3)[C@H](c3ccccc3)OC(=O)[C@H]1[C@@H]2C(=O)N1CCN(c2ncccn2)CC1
- composite z-score [1]: -0.849
- composite z-score [2]: -1.1
- composite z-score [3]: -0.415
- composite z-score [4]: -0.805
- composite z-score [5]: -1.02
- composite z-score [6]: -0.958
- z-score [7]: 0.381
- composite z-score [8]: -1.14
- composite z-score [9]: -0.649
- z-score [10]: 1.18 (inactive)
- composite z-score [11]: -0.299
- z-score [12]: 0.498 (inactive)
- z-score [13]: -0.572 (inactive)
- z-score [14]: -0.467 (inactive)
- z-score [15]: -0.0588 (inactive)
- composite z-score [16]: -1.34
- composite z-score [17]: -0.152
- composite z-score [18]: -0.692
- composite z-score [19]: -1.27
- composite z-score [20]: -0.589

SMILES: COC(=O)[C@@]1(Cc2ccccc2)[C@@H]2C(=CC(=O)[C@H]2CC(=O)C(=O)N(C)C)CN1C(=O)c1ccccc1
- composite z-score [1]: 2.15
- composite z-score [2]: 1.25
- composite z-score [3]: 0.745
- composite z-score [4]: 0.0523
- composite z-score [5]: 0.324
- composite z-score [6]: -0.147
- z-score [7]: -0.312
- composite z-score [8]: -0.271
- composite z-score [9]: 0.407
- z-score [10]: -21 (active)
- composite z-score [11]: 0.117
- z-score [12]: -2.86 (inactive)
- z-score [13]: 0.421 (inactive)
- z-score [14]: 0.0075 (inactive)
- z-score [15]: 0.087 (inactive)
- composite z-score [16]: -0.0043
- composite z-score [17]: 0.308
- composite z-score [18]: 0.2
- composite z-score [19]: 0.239
- composite z-score [20]: -0.2
